The text below walks through data of ChEMBL document CHEMBL3988442, “University of Dundee, Small-Polar-MMV Screening Library” (2021).

The campaign covered roughly 85,000 compounds. About 440 (0.52%) showed an effect of 50% or more. The sample holds strong results, similar compounds and a random draw of the others, so the mix is not that of the screen.

This test is described as follows: In vitro enzyme assay to detect hydrolysis of chlorophenol red-beta-D-[…] directly proportional to the number of Toxoplasma stably expressing beta-galactosidase. The class given is functional, organism-based, Toxoplasma gondii. Set-up: scale not given: in the data most compounds retested in dose-response had high values.

Regarding `CCCc1noc(COc2nc(C)no2)n1`, the “Percent Effect” value (50 µM) was 3.348%.

Take `Cn1cc(NC(=O)CC2C=CCC2)cc(Br)c1=O` (centres undefined): the “Percent Effect” value (50 µM) is recorded as -2.451%.

Regarding `N[C@@H]1CC[C@@H]1NC(=O)c1scc2c1OCCO2`, the “Percent Effect” value (50 µM) worked out at -7.783%.

For the compound `CC(C)n1cnnc1CN1CCN(c2nc[nH]n2)CC1`, the “Percent Effect” value (50 µM) is 14.64%.

For `COCc1nc(CCN)no1`, for the setting “50 µM”, the “Percent Effect” value worked out at -5.41%.

Turning to `NCCCn1nc2ccccn2c1=O`, the “Percent Effect” value (50 µM) is reported as 7.053%.

As to `Cc1cc(C2CCCN2)no1` (centres undefined), for the setting “50 µM”, the “Percent Effect” value is reported as -6.252%.

Consider `O=C1CN(CC(=O)Nc2c(Cl)cccc2Cl)CCN1`, for which the “Percent Effect” value (50 µM) is reported as 55.2%.

As to `COC(=O)c1snc(-c2ccccc2)c1N`, under “50 µM”, the “Percent Effect” value was determined as 3.849%.

In the case of `O=C(NCC1CCN(C2CC2)C1)c1ccccc1F` (centres undefined), the “Percent Effect” value (50 µM) is on record as 13.84%.

Consider `Cn1cc(C(=O)NCCc2noc(C3CC3)n2)cn1`, for which the “Percent Effect” value (50 µM) is on record as -7.141%.

`Cc1noc(C)c1S(=O)(=O)N(C)Cc1ccoc1`: the “Percent Effect” value (50 µM) was -13.17%.

Consider `Cc1cc(F)cc(C(=O)N(C)C(C)CN)c1` (centres undefined), for which the “Percent Effect” value (50 µM) was -5.582%.

For the compound `Cc1ccc(CNC(=O)C2(C)CCCCC(=O)N2)o1` (centres undefined), the “Percent Effect” value (50 µM) is on record as 14.66%.

As to `NCCc1cc(-c2ccncc2)[nH]n1`, the “Percent Effect” value (50 µM) is given as 52.85%.

Regarding `CN1CCCN(C(=O)c2ccc(N(C)C)cc2F)CC1`, the “Percent Effect” value (50 µM) is recorded as -3.403%.

For `CNC(=O)CN(C)C(=O)Cc1c[nH]c2ccccc12`, the “Percent Effect” value (50 µM) came to 2.87%.

As for `N#CC1CCCN(C(=O)c2cnc3ccccc3c2)C1` (centres undefined), the “Percent Effect” value (50 µM) was found to be -3.341%.

As for `COc1ccc(-c2cncc(N)c2)cc1CO`, the “Percent Effect” value (50 µM) is given as 96.02%.

In the case of `CC(C)N(CC(N)=O)CC(=O)NCCc1cccs1`, the “Percent Effect” value (50 µM) turned out to be 12.36%.

Regarding `CCc1nnc(Nc2cc(C)nc(C3CCN(c4cnccn4)C3)n2)s1` (centres undefined), the “Percent Effect” value (10 µM) is 9.302%.

For the compound `Cc1ccc(F)c(S(=O)(=O)NC[C@@H]2CCNC[C@H]2O)c1`, the “Percent Effect” value (50 µM) is listed as 0.2013%.

Turning to `COCCOCCCNC(=O)c1cn2cc(C)nc2s1`, under “50 µM”, the “Percent Effect” value was 5.507%.

As to `CC(C)(C)OC(=O)CNC1CCOCC1`, the “Percent Effect” value (50 µM) is recorded as -4.673%.

With `CC(=O)c1c[nH]c(C(=O)NCc2cccnc2)c1`, the “Percent Effect” value (50 µM) was 0.2894%.

With `CC1CCN(CCNC(=O)Nc2ncnn2C)CC1`, the “Percent Effect” value (50 µM) is listed as 93.89%.

Take `CC(NC(=O)c1ccncc1F)C(C)(C)CN(C)C` (centres undefined): the “Percent Effect” value (50 µM) is -0.7264%.

As for `CCCNC(=O)CCn1nc(C)cc1C`, the “Percent Effect” value (50 µM) stood at 59.42%.

With `CCOC(=O)C1(C(C)C)CCN(C(=O)c2cn[nH]c2)C1` (centres undefined), under “50 µM”, the “Percent Effect” value is on record as -4.733%.

In the case of `COc1cc2cc(C(=O)NC(C)C(=O)O)n(C)c2c(OC)c1OC` (centres undefined), the “Percent Effect” value (10 µM) was found to be 17.43%.

`CCN(CC)Cc1nnnn1-c1ccccc1`: the “Percent Effect” value (50 µM) turned out to be 68.75%.

On to `COc1cc2cc(C(=O)NCCC(=O)O)n(C)c2c(OC)c1OC`, for which the “Percent Effect” value (10 µM) stood at 74.68%.

On to `COc1ccc(C(=O)N2CCC(Oc3cccc(C)c3)(C(=O)O)CC2)o1`, for which, under “10 µM”, the “Percent Effect” value is reported as -1.229%.

For `Cc1nn(C)c2c(N3CCN(C(=O)c4ccccc4)CC3)ncnc12`, for the setting “10 µM”, the “Percent Effect” value is given as -3.825%.

Regarding `Cc1n[nH]c(SCC(=O)NC2CCCCC2)n1`, under “50 µM”, the “Percent Effect” value is given as 32.19%.

Take `CCC(N)C(=O)N1CCN(c2ccncc2Cl)CC1` (centres undefined): for the setting “50 µM”, the “Percent Effect” value turned out to be 0.3763%.

Take `N[C@@H]1CCC[C@@H](Oc2ccc(F)cc2Oc2cccc(F)c2)[C@@H]1O`: under “10 µM”, the “Percent Effect” value was 2.748%.

In the case of `CC(=O)Nc1ccc(CN2CCCOC(C)C2)cc1` (centres undefined), under “50 µM”, the “Percent Effect” value was 52.96%.

As to `C[C@@H]1CN(C2CCN(c3ccccc3F)CC2)C[C@]1(C)O`, under “10 µM”, the “Percent Effect” value was 12.36%.

Regarding `Cc1cc(C)cc(NC(=O)CN2CCC(O)CC2)c1`, the “Percent Effect” value (50 µM) is reported as 5.146%.

Turning to `COCC1(C(=O)N2C[C@@H](N)C[C@H]2C(=O)NC(C)C)CC1`, the “Percent Effect” value (50 µM) was -6.582%.

As to `COc1ccnc(N2CC[S+]([O-])CC2)n1`, the “Percent Effect” value (50 µM) amounted to -6.202%.

Turning to `Cc1ccc(F)cc1C(=O)N[C@@H]1CCNC[C@H]1O`, the “Percent Effect” value (50 µM) is 19.16%.

As for `Cc1nc(CNC(=O)N(C)Cc2ccncc2)cs1`, for the setting “50 µM”, the “Percent Effect” value is -10.17%.

`Cn1cc(CC(=O)Nc2ccc(I)cn2)cn1`: under “50 µM”, the “Percent Effect” value is -1.266%.

For the compound `O=C(NCCN1CCCC1)Nc1cccc2cn[nH]c12`, where the note is “50 µM”, the “Percent Effect” value is listed as -2.677%.

With `CNc1oc(-c2ccc(S(=O)(=O)N(C)C)o2)nc1C#N`, the “Percent Effect” value (10 µM) is on record as 44.93%.

On to `O=C1CC[C@@H](CO)N1`, for which, under “50 µM”, the “Percent Effect” value is reported as -0.2195%.

`CCc1ccc(CN2CCOCC(CO)C2)nc1` (centres undefined): for the setting “50 µM”, the “Percent Effect” value is on record as 13.26%.

In the case of `NC(=O)CN1CCCN(C(=O)c2sccc2Br)CC1`, where the note is “50 µM”, the “Percent Effect” value came to 2.336%.

On to `O=C(CN1CC(c2nc(C3CC3)no2)C1)N1CCOCC1.O=C(O)C(=O)O`, for which the “Percent Effect” value (10 µM) stood at 76.44%.

For `CCC(CNC(=O)Nc1cc(C)nn1C)N1CCCC1` (centres undefined), the “Percent Effect” value (50 µM) is reported as -4.617%.

For `COC(=O)c1cnc(O)cn1`, where the note is “50 µM”, the “Percent Effect” value worked out at 0.4239%.

In the case of `O=C1CC(C(=O)N2CCOC3(CCCC3)C2)CCN1` (centres undefined), the “Percent Effect” value (50 µM) turned out to be -8.974%.

Turning to `CCS(=O)(=O)N1CCN(C(=O)c2cnc3[nH]nc(C)c3c2)CC1`, under “10 µM”, the “Percent Effect” value came to -8.634%.

Regarding `CCCc1cc(=O)[nH]c(-n2nc(C3CC3)cc2N)n1`, under “10 µM”, the “Percent Effect” value is 94.33%.

Turning to `COCC(=O)N1CCN(CCC(C)C)CC1`, the “Percent Effect” value (50 µM) was 7.319%.

Turning to `Cc1ccc(CNC(=O)C2CCCCC(=O)N2)o1` (centres undefined), the “Percent Effect” value (50 µM) was found to be 50.04%.

Turning to `CNC(=O)NC(=O)CCN1CCCC(C(F)(F)F)C1` (centres undefined), where the note is “50 µM”, the “Percent Effect” value is reported as -7.84%.
